# Measured values reported in PubChem BioAssay (NCI).
# The panel holds about 83,000 compounds, 20% with a hit somewhere; the sample as a whole holds those more often.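 Cell lines were cultured in 96-well plates, exposed to a single compound concentration, and assessed for percent growth 48 hours later.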 Values without a mark were called inactive. The source made the active and inactive calls. Rule for the calls: active = growth percent below 10; inactive = the rest.
# Tested on: HL-60(TB) leukemia
# Assay: NCI-60 one-dose screen, 48 h (100 = growth as untreated, 0 = no growth, -100 = all killed)
# Conditions: 10 µM unless noted
row,Compound,growth
1,COC(=O)CC[C@@H](C)[C@H]1CC[C@H]2[C@@H]3CC[C@@H]4C[C@H](O)CC[C@]4(C)[C@H]3C[C@H](O)[C@]12C,96.9%
2,NC(=S)NN=C1CCCC1,95.1%
3,O=C1c2ccccc2C(=O)c2c(N=Nc3[nH]c(=S)[nH]c3O)cccc21,-32.1% (active)
4,COc1ccc(NC(=O)Cc2nc3nc4sc(C)c(C)c4c(=O)n3[nH]2)cc1,109%
5,CC(C)C(C)(C)c1ccc(O)cc1,104%
6,C(=N\Nc1ccccn1)/c1ccccn1,12.3%
7,Nc1nc(Nc2ccccc2SSc2ccccc2Nc2nc(N)nc(-c3ccc(I)cc3)n2)nc(-c2ccc(I)cc2)n1,83.1%
8,COc1ccc(/C=N/Nc2c3ccccc3nc3ccccc23)cc1,92.9%
9,O=C1C[C@H](N2C(=O)c3ccccc3S2(=O)=O)C2CO[C@@H]1O2,106%
10,O=C(CCl)n1nnnc1Cc1ccccc1,83.5%
11,O=C(NC1CC(F)C1)c1cc2cccnc2n1-c1ccc(Cl)c(Cl)c1 (stereo not given),97.2%
12,CCOC(=O)c1c2c(c(C)n1Cc1ccc(OC)cc1)-c1oncc1CC2,91.9%
13,CCCC(O)Cn1ncc(C(=O)OCC)c1NC(=O)NCc1cccc(F)c1 (stereo not given),59.2%
14,CCCCC(O)(c1ccc(Cl)cc1)C(CN1CCOCC1)c1ccc(Cl)cc1 (stereo not given),53.6%
15,CN(C)CCCCNc1ccc(NCCCCN(C)C)c2c1C(=O)c1c(O)ccc(O)c1C2=O,24.6%
